This is a sample that favours compounds with a hit; in the whole collection about 3.5% have one here.
TEAD-YAP inh – TEAD-YAP interaction inhibition. HEK-TIYL cells, TEAD-Gal4/YAP UAS-luciferase luminescence. inhibition, % at 9.12 µM. 640,000 tested, 1.4% active. AID 1259422; in the data active = inhibition above about 32%;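 also: 0% = median of test compound wells and 100% = reference inhibitor wells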
GPR151 activ – activates the human receptor GPR151. PathHunter beta-arrestin GPR151 cells, luminescence. activation, % at 11.2 µM. 650,000 tested, 1% active. AID 1508602; in the data active = activation above about 4.9%;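 also: 0% = median of compound wells and 100% = cells with positive control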
MITF inh – inhibitors of human MITF; O75030; AlphaScreen MITF homodimerization, bead proximity signal; inhibition, % at 2.6 µM; 650,000 tested, 0.91% active; AID 1259374; in the data active = inhibition above about 50%;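 also: 0% = vehicle wells with protein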
FBW7 activator – human FBW7 E3 ligase activation, primary screen; Q969H0; AlphaScreen FBW7–phospho-cyclin E peptide binding, activator screen; normalized activity (activation), % at 26.1 µM; 650,000 tested, 0.13% active; in the data active = normalized activity above about 1.9%;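 also: purified mutant Fbw7 with reduced substrate affinity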
Target sequence (Q969H0 whole entry, looked up): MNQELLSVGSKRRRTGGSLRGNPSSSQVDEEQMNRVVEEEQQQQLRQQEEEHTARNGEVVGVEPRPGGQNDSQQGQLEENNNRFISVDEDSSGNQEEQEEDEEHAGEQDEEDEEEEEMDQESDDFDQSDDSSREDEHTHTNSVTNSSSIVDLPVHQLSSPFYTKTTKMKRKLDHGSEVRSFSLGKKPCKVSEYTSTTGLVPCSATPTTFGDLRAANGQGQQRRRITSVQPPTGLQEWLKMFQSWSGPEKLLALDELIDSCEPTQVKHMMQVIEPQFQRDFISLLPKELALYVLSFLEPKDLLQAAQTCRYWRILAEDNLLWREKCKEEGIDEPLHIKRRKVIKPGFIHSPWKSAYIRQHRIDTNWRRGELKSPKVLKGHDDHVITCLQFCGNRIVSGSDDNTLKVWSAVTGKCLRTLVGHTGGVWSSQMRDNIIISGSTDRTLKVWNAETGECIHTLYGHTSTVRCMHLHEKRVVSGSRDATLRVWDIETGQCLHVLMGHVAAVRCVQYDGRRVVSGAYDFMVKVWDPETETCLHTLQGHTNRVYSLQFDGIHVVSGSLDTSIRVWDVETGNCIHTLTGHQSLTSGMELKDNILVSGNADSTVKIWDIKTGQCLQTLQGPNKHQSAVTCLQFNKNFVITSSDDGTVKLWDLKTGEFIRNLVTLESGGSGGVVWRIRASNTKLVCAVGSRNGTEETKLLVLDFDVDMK
GPR151 confirm – human GPR151 activation, confirmation screen; activation, % at 11.2 µM; 6,700 tested, under 10 active; AID 1508609; shares compounds with GPR151 activ; GPR151 PathHunter beta-arrestin cells, luminescence, 90 min; % of EA-reagent control over plate median;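 active = mean percent activation across replicates above the confirmation screen cutoff of 4.91%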
GPR119 counter – GPR119 activation, counter-screen for GPR151 activators. AID 1508611. activation, % at 11.2 µM. GPR119 PathHunter beta-arrestin cells, luminescence, 90 min; 0 = compound-well median, 100 = enzyme-acceptor control. 6,700 tested, 0.3% active. shares compounds with GPR151 activ;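 active = mean percent activation in the counterscreen above 29.09%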;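 also: counterscreen on off-target GPR119 to flag nonselective hits from the GPR151 activator screen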
Numbers without * were called inactive; · = no result given.

SMILES | TEAD-YAP inh | GPR151 activ | MITF inh | FBW7 activator | GPR151 confirm | GPR119 counter
COc1ccc(CN2CCN(C(=O)c3cccc(F)c3)CC2)cc1OC | -1.0 | 0.1 | 31.2 | 0.0 | · | ·
O=C(O)C1C(C(=O)Nc2ccccc2)C2C=CC1C21CC1 (configuration not stated) | 3.0 | 7.5* | 6.1 | 0.2 | 1.1 | 16.3
COc1cc(C=O)ccc1OCC(=O)Nc1ccccc1C(=O)c1ccccc1 | -1.4 | 5.8* | 15.5 | -0.1 | 0.5 | 1.0
COCC(=O)NC1CCN(C(=S)Nc2ccc(Cl)cc2)CC1 | -0.1 | 7.4* | 3.3 | 0.0 | 1.1 | 7.6
CC(C)(C)OC(=O)NNC(=O)CNC(=O)OCc1ccccc1 | 4.4 | 0.6 | 11.1 | 0.1 | · | ·
C=CCNC(=O)CN1CCN(C(c2ccccc2)c2ccccc2)CC1 | 9.7 | 6.2* | 43.6 | -0.1 | -0.2 | -0.7
Cn1ncc2c(N3CCOCC3)nc(NCc3ccco3)nc21 | -1.9 | 5.4* | 17.2 | 0.2 | 0.0 | -2.6
O=C(O)CSc1nc2ccccc2n1CCOc1ccccc1 | 4.9 | 6.4* | -2.3 | -0.1 | 0.0 | 3.2
O=c1c(NCc2ccco2)c(-c2ccccc2)c1=O | 3.7 | 2.5 | 8.2 | 0.6 | · | ·
C=C(C)CN(CC)Cc1nc(-c2ccccn2)no1 | 1.9 | 14.4* | 6.3 | 0.0 | 0.1 | 0.2
Cc1c(C(=O)Nc2ccc(NC(=O)c3ccco3)c(Cl)c2)cccc1[N+](=O)[O-] | 5.8 | 7.3* | 13.6 | 0.3 | 0.9 | 12.8
Cc1cccc(N2CCN(S(=O)(=O)c3ccc4c(c3)C(C)(C)C(=O)N4C)CC2)c1C | 4.8 | -0.2 | 32.2 | -0.3 | · | ·
CC[C@@H]1NC(=O)[C@H]2CN(C(=O)c3cccc(Cl)c3)CCN2C1=O | -2.0 | 12.7* | 6.0 | 0.0 | 1.0 | 10.4
O=C(COC(=O)c1cccc([N+](=O)[O-])c1C(=O)OCC(=O)c1ccc(Br)cc1)c1ccc(Br)cc1 | 5.9 | -1.3 | 14.1 | 0.2 | · | ·
COc1cc(C(=O)NCc2cc(-c3ccccc3)on2)cc(OC)c1OC | -1.9 | 6.2* | 0.1 | -0.1 | -0.9 | -16.8
c1ccc(OCCNc2nc(Nc3cnccn3)nc3c2ncn3-c2ccccc2)cc1 | 8.3 | 2.0 | 2.9 | -0.1 | · | ·
CCN(CC)C(=O)C1CCCN(c2nc(NCCc3ccc(OC)cc3)c3ncn(C4CCCCC4)c3n2)C1 (configuration not stated) | -6.4 | 10.0* | 12.2 | -0.4 | 0.2 | -2.2
CN(c1ccc(Cl)cc1F)S(=O)(=O)c1ccc2[nH]cc(C(=O)NCC3CCCO3)c(=O)c2c1 (configuration not stated) | -8.3 | -0.5 | 1.2 | -0.2 | · | ·
CCOC(=O)C1=[N+]([O-])OC(C(=O)OCC)C1CC(C)=O (configuration not stated) | -4.1 | -1.3 | 48.4 | -0.1 | · | ·
CC(C)CC(=O)N1CCC(c2nc3c(nnn3Cc3cccc(F)c3)c(=O)[nH]2)CC1 | 5.3 | 5.6* | 3.4 | 0.0 | 1.3 | 7.0
O=c1[nH]cnc2c1[nH]c1ccccc12 | 19.3 | 8.7* | 8.9 | 0.4 | -0.8 | 7.3
O=C1CCC(CCNCc2ccccn2)N1Cc1ccccc1Cl (configuration not stated) | -19.6 | -0.9 | 22.5 | -1.0 | · | ·
O=C(Nc1ccccc1Cl)c1csc(-n2cccc2)n1 | -50.4 | 5.7* | 0.8 | 0.2 | 0.0 | 0.6
Cc1ccc([N+](=O)[O-])cc1NC(=O)Cc1ccc(F)cc1 | 0.4 | 5.4* | 6.9 | 0.2 | -1.0 | -11.3
COc1ccc(/C=C2/NC(=O)N(c3cccc(Cl)c3)C2=O)c(OC)c1 | -6.2 | 5.7* | 18.0 | -0.1 | 2.4 | 2.6
SMILES | TEAD-YAP inh | GPR151 activ | MITF inh | FBW7 activator | GPR151 confirm | GPR119 counter
O=C(Nc1nnc(SCC(=O)N2CCCc3ccccc32)s1)c1ccccc1Br | -8.6 | 1.6 | 13.9 | 0.1 | · | ·
CCCCC(=O)Nc1cccc(NC(=O)COc2ccc([N+](=O)[O-])cc2)c1 | 1.3 | 10.9* | 9.2 | -0.1 | -0.5 | 7.2
CC1=C(C(=O)OCCOC(C)C)C(c2cc3c(cc2Br)OCO3)NC(=O)N1 (configuration not stated) | -0.1 | -1.4 | 7.9 | 0.0 | · | ·
O=C(Nc1ccc2oc(-c3ccccc3)nc2c1)c1cc(Cl)ccc1Cl | -0.1 | 0.6 | 2.7 | 0.0 | · | ·
O=C(c1ccc(NS(=O)(=O)c2ccccc2)cc1)N1CCCC1 | -1.9 | 7.2* | -12.5 | -0.1 | 1.0 | 10.9
c1ccc(CN2CCC(c3ccncc3)CC2)nc1 | 3.3 | 0.3 | 9.4 | -0.2 | · | ·
CCOC(=O)C1=C(O)/C(=C/c2ccccc2)SC1=Nc1cccc(Cl)c1 | 1.1 | 1.0 | -3.1 | -0.1 | · | ·
CC1CCN(c2c(NCc3ccc(C(=O)NN4CCN(C)CC4)cc3)c(=O)c2=O)CC1 | -5.0 | -0.7 | 16.9 | 0.1 | · | ·
CCN(CC(=O)NC1CCCCCC1)S(=O)(=O)c1ccc(C)cc1 | -5.8 | 5.4* | -0.5 | 0.1 | 2.4 | 1.9
COc1ccc(N2CCN(CC(O)COc3ccccc3C(C)=O)CC2)cc1 (configuration not stated) | 9.2 | 5.9* | 14.6 | -0.1 | 0.1 | 8.3
CCOc1ccccc1N1CCN(C(=O)c2sc3ccccc3c2Cl)CC1 | 2.9 | -1.0 | 15.4 | 0.1 | · | ·
COc1ccccc1NC(=O)C1C2C=CC(C3CC23)C1C(=O)O (configuration not stated) | 5.5 | 12.4* | 14.7 | -0.1 | -0.4 | 1.1
COc1ccccc1C(=O)Nc1ccccc1-c1nnn(CC(=O)NCc2ccco2)n1 | 9.7 | 5.3* | 3.2 | 0.0 | -0.1 | -6.2
O=C(CN1CCCCCC1)N/N=C/c1ccccc1F | -0.8 | 7.2* | 17.7 | -0.1 | -0.8 | 1.8
Cc1ccccc1CN1CCN(C(=O)c2ccccc2)CC1 | 1.6 | -0.6 | 36.8 | 0.1 | · | ·
CCOc1ccccc1OCCN1CCCCC1 | -4.9 | -0.4 | 39.3 | 0.7 | · | ·
COc1cc(C(=O)Nc2ccc([N+](=O)[O-])cc2)cc(Br)c1OC | 7.0 | 5.6* | 6.0 | 0.5 | 0.3 | 2.1
O=c1nc2n(c3ccccc13)Cc1ccccc1-2 | 10.0 | 1.8 | -1.0 | -0.1 | · | ·
CCN(CC)C(=O)NC(c1cccc(OC)c1OC)c1nccn1C (configuration not stated) | 3.4 | 0.0 | 8.3 | -0.1 | · | ·
O=C(NCCSC1CCCCC1)Nc1ccccc1 | 0.7 | 5.1* | -10.4 | -0.1 | -1.0 | -17.9
CC(C)c1nc2cccnc2n1C1CCN(C(=O)c2n[nH]c3c2CCC3)CC1 | -12.9 | 10.5* | 17.2 | 0.0 | 0.8 | 10.4
O=C(NCC(c1ccc2c(c1)OCO2)N1CCOCC1)OCc1ccccc1 (configuration not stated) | -6.2 | 1.9 | 14.9 | 0.1 | · | ·
